High-throughput results (PubChem BioAssay)
Most compounds without a hit are left out; they make up all but 21% or so of the library.
DT40 TDP1 CPT = DT40-hTDP1 cell growth loss with CPT. chicken DT40 Tdp1-/-;hTDP1 cells + 20 nM CPT, ATP luminescence, 48 h. 420,000 tested, 12% active. Potency, µM (top dose mostly 46.2 µM), without a hit: at the highest dose activity change, negative = growth inhibition, hits mostly inhibitors; further: potency means the concentration at half of the fitted maximal effect; nearly all actives have a fitted effect of over 55% in size
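Cell growth measured by CellTiter-Glo luminescence after a minimum 48 h, 37 C compound exposure with 20 nM CPT in Tdp1-knockout DT40 cells stably expressing hTDP1, seeded 400/well; qHTS titration format.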
RORg inh = inhibitors of mouse ROR gamma transcriptional activity | Potency, µM (titrated, usually from 53.6 µM), for the others: at the top dose activity change, negative = inhibition, most hits filed as inhibitors | P51450 | 310,000 tested, 5.4% active | Drosophila S2 Gal4-RORgamma UAS-luciferase reporter, 20 h | AID 2551; further: potency means the concentration at half of the fitted maximal effect; nearly all actives have a fitted effect of over 60% in size
Target sequence (P51450 whole entry, looked up, the tested form may be a part): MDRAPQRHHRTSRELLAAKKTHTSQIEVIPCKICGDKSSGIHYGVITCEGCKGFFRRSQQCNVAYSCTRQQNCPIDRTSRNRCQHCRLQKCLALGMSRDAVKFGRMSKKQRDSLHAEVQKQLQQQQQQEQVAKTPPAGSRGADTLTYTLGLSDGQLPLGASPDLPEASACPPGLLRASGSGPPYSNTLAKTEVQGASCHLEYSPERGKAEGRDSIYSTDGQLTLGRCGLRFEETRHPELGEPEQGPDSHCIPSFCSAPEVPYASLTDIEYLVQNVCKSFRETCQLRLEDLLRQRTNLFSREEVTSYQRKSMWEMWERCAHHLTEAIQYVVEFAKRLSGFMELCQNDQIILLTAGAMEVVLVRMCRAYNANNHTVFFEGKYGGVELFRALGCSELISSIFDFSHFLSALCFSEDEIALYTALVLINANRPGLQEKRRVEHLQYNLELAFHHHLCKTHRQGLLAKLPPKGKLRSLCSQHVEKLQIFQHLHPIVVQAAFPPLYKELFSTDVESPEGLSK
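Stable Schneider cell line, Gal4 DNA-binding domain fused to ROR gamma, UAS-luciferase. Cmpd 1 hr RT → CuSO4 700 uM final → 20 hr RT → luciferase reagent 10 min → luminescence.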
TDP1 cell noCPT = qHTS for Inhibitors of human tyrosyl-DNA phosphodiesterase 1 (TDP1): qHTS in cells in absence of CPT; DT40 Tdp1-/- hTDP1 cells, no CPT, ATP luminescence, 48 h; AID 686978, 2013; 420,000 tested, 15% active; Potency, µM (titrated, usually from 46.2 µM), without a hit: at the top dose activity change, negative = growth inhibition, actives largely listed as inhibitors; further: potency means the concentration at half of the fitted maximal effect; nearly all actives have a fitted effect of over 55% in size
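Seeded 400 DT40-hTDP1 cells/well (vehicle DMSO, no 20 nM CPT); pinned compounds; ≥48 hr at 37 °C; CellTiter-Glo luminescence as viability measure.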
ELG1 repair inh = ELG1-dependent DNA repair inhibition | HEK293T ELG1-luciferase reporter, luminescence, 16 h; DNA damage induced by 5-fluorouridine | Potency, µM (highest dose often 46.1 µM), for the others: at the highest dose activity change, negative = inhibition, usual class: inhibitors | 330,000 tested, 2.3% active | AID 504467; further: potency means the concentration at half of the fitted maximal effect; nearly all actives have a fitted effect of over 55% in size
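DMSO vehicle served as the neutral condition. Each well held 2,000 cells given 5-fluorouridine plus compound; after 16 hr at 37 °C/5% CO2, ONE-Glo was added and luciferase measured 30 min later.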
VP16 counter = counter-screen for ROR gamma inhibitors: Gal4-VP16 reporter; Drosophila S2 Gal4-VP16 UAS-luciferase, luminescence, 20 h; Potency, µM (titrated, usually from 53.6 µM), without a hit: top-dose activity, negative = inhibition, hits mostly inhibitors; 310,000 tested, 3.5% active; AID 2546;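 further: Gal4-VP16 expression switched on by copper sulfate through the metallothionein promoter; potency means the concentration at half of the fitted maximal effect; nearly all actives have a fitted effect of over 50% in size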
IL1B secr inh = blocks inflammasome-driven IL-1 beta release; 360,000 tested, 4.7% active; THP-1 LPS/ATP IL-1B secretion, AlphaLISA, 16 h; hits give low values; activity change, % at 57.5 µM; in the data active means activity change below about -50%; inconclusive means mostly about -30% to -49%
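Secreted IL-1B measured by AlphaLISA bead assay after 16 h compound exposure of THP-1 cells; compounds (final up to 57.5 uM) added 1 h before LPS (250 ng/mL) and ATP (1.25 mM) stimulation; lower signal means less secretion.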
Active calls of the source: *; i = inactive; ? = inconclusive; / = no result given; [ ] = dose if it differs, or a comment. Unless noted, the call rests on the fitted dose curve; in most records, active means well fitted curve in the direction sought with a large enough effect; inconclusive means small, poorly fitted or top-dose-only effect, or another doubt; inactive means no such curve, though single readings can be large; an effect the other way counts as inactive or inconclusive. On the % scale 0 is the no-effect control and ±100 the full control effect.

SMILES	DT40 TDP1 CPT	RORg inh	TDP1 cell noCPT	ELG1 repair inh	VP16 counter	IL1B secr inh
CN(C)c1ncc2nc(-c3ccc(Cl)cc3)c(=O)n(C3CC3)c2n1	-1%	25%	1%	/	26%	/
O=C(N/N=C/c1cccs1)C(=O)Nc1cccc(Cl)c1	0%	3.2µM*	?	?	10µM*	7
COc1ccc(OC)c(S(=O)(=O)Nc2cc3c(cc2C)n(C)c(=O)c(=O)n3C)c1	-14%	/	-25%	/	/	/
CCC(CC)c1nc(C#N)c(NCc2ccccc2)o1	23µM*	28%	21µM*	-21%	0%	1
Cc1cc(C(=O)CSc2nc(N)cc(N)n2)c(C)n1-c1cccc(C(F)(F)F)c1	23µM*	?	?	-11%	-5%	-11
COc1cccc(CN(C(=O)c2cc3ccccc3oc2=O)C2CCS(=O)(=O)C2)c1 (stereo not drawn)	1%	-37%	18%	?	0%	2
CCOC(=O)c1[nH]c(C)c(CCC(=O)N2CCN(c3cc(C)ccc3C)CC2)c1C	?	/	23µM*	/	/	/
CCCCCC/C=C/c1ccc(C2C3C=CCC(C)C3C(=O)N2Cc2ccccc2)c(F)c1 (stereo not drawn)	/	-19%	/	/	-1%	/
O=C(NC1CCCCC1)Oc1ccccc1	17%	-32%	-25%	?	20%	-4
CCOc1cc(-c2nc(-c3ccccc3)c(-c3cc([N+](=O)[O-])ccc3C)[nH]2)ccc1O	?	?	23µM*	/	-14%	-14
O=C(NCN1CCc2ccccc2C1)c1ccccc1	-19%	0%	11%	-3%	3%	13
O=C(NCc1ccco1)c1ccc([N+](=O)[O-])o1	?	5µM*	?	-12%	2%	-61*
CCOC(=O)c1cc(-c2ccccc2)nn1-c1ccccn1	-15%	1%	0%	0%	-5%	4
Cc1ccccc1CN1C(=O)c2ccccc2C1c1nnnn1-c1ccc2c(c1)OCCO2 (stereo not drawn)	5.2µM*	/	4.1µM*	/	/	99
c1cc(-c2nnc(-c3ccncc3)o2)ccn1	7%	9%	-20%	8%	-11%	-4
O=C(CSc1cn(CCNC(=O)c2cccs2)c2ccccc12)NCc1ccccc1	-94%	26%	?	?	-2%	-15
O=C1C[C@@H]2C(=O)N(c3ccccc3)C(=O)[C@@H]2[C@@H]2CN(S(=O)(=O)c3ccccc3)[C@@H](c3ccccc3)[C@H]12	-15%	/	-9%	/	/	13
O=S(=O)(Nc1ccc(-c2ccc(N3CCCC3)nn2)cc1)c1ccc(Cl)cc1	15µM*	/	?	/	/	/
CCOC(=O)Cn1c(=O)oc2cc(S(=O)(=O)N3CCN(c4cccc(Cl)c4)CC3)ccc21	-12%	/	6%	/	/	/
O=C1c2ccccc2C(=O)c2c1cccc2N1CCCC1	?	11µM*	8.2µM*	20%	?	-29
CN(C)c1ncnc2c1ncn2[C@H]1CN(Cc2cccs2)C[C@@H](CO)O1	-9%	/	-8%	/	/	21
COCCOC(=O)c1[nH]c2c(c1C)C(=O)CC(c1ccc(F)cc1)C2 (stereo not drawn)	3.3µM*	34%	5.8µM*	?	-6%	62
c1ccc2c(C3=NNC(=NC4CCCCC4)SC3)c[nH]c2c1	?	9%[10 µM]	?	?	-7%	-96*
CO[C@H]1C=CO[C@@]2(C)Oc3c(C)c(O)c4c(O)c(c5c(c4c3C2=O)NC2(CCN(CC(C)C)CC2)N=5)=NC(=O)C(C)=CC=C[C@H](C)[C@H](O)[C@@H](C)[C@@H](O)[C@@H](C)[C@H](OC(C)=O)[C@@H]1C	/	2%	/	/	-26%	/
CCS(=O)(=O)N1CCC(C(=O)c2ccc(Cl)cc2)CC1	21µM*	-11%	?	-18%	-4%	-8
SMILES	DT40 TDP1 CPT	RORg inh	TDP1 cell noCPT	ELG1 repair inh	VP16 counter	IL1B secr inh
CC(C)Sc1nc(-c2cccs2)nc2cc(Cl)ccc12	-18%	/	-5%	/	/	44
COc1ccc(OC)c(NC(=O)Nc2nc(C(N)c3ccccc3Cl)cs2)c1 (stereo not drawn)	?	/	?	/	/	-51*
CC(=O)c1cccc(NC(=O)CSc2ccc(-c3sc(C)nc3C)nn2)c1	21µM*	-5%	23µM*	23µM*	0%	i
CCN(C(=O)Cn1nc(Cc2ccncc2)c2ccccc2c1=O)c1cccc(Cl)c1	?	/	21µM*	/	/	/
COCCCn1c(=N)c(C(=O)NCc2ccc3c(c2)OCO3)cc2c(=O)n3cccc(C)c3nc21	-4%	/	26%	/	/	0
Cc1ccc(NC(=S)N(CCN2CCOCC2)Cc2ccccc2F)cc1	3%	?	0%	2%	-8%	2
Cc1ccccc1N1CCN(CCCN2C(=O)CC(=C(c3ccccc3)c3ccccc3)C2=O)CC1	?	?	23µM*	?	?	-18
Oc1c(C(c2cccc(Cl)c2)N2CCOCC2)sc2nc(-c3ccco3)nn12 (stereo not drawn)	-5%	/	-16%	/	/	/
CC(C)=CCC/C(C)=C/C=O	/	-26%	/	/	11%	/
COc1ccc(N(C)S(=O)(=O)c2cccc(C(=O)Nc3nnc(C4CC4)s3)c2)cc1	-1%	-2%	-18%	?	-7%	51
CCOC(=O)CSc1nc2sc3c(c2c(=O)n1-c1ccc(C)cc1)CCN(C)C3	?	0%	-15%	7%	1%	39
CCOC(=O)c1c(C)n(-c2ccccc2)c2ccc(OC(=O)c3ccccc3)cc12	?	/	16µM*	/	/	/
CC(=O)c1cccc(N=Nc2c(C)[nH]c3ccccc23)c1	?	?	?	26%	-11%	0
CCOC(=O)c1c(NC(=O)CN2CCCCC2)sc2c1CCC(C=O)=C2Cl	4µM*	-32%	3.5µM*	28%	-1%	-21
Cc1nnc(SCCCn2c(N3CCN(c4ccccc4)CC3)nc3c2c(=O)[nH]c(=O)n3C)s1	?	24%	?	?	-5%	-29
CCn1c(SCC(=O)NCc2ccccc2)nc2nc3c(cc2c1=O)CCCC3	4%	0%	?	?	1%	-13
Cc1ccc(NC(=O)Cn2c(=O)n(CCC(=O)N3CCc4ccccc4C3)c(=O)c3ccccc32)cc1	18µM*	/	16µM*	/	/	/
COc1cc(CNCc2ccccn2)ccc1OCC(N)=O	5%	?	-10%	?	-8%	10
CN(C)CCNC(C(=O)Nc1cccc(C(F)(F)F)c1)c1ccccc1 (stereo not drawn)	-7%	-13%	2%	1%	8%	-14
C#CCOCCOCCOCCNc1nc(N2CCN(C(=O)[C@H](CCCN=C(N)N)n3cc(C(N)[C@@H](C)CC)nn3)CC2)nc(N2CCN(C(=O)[C@H](CCC(=O)O)n3cc([C@@H](N)CO)nn3)CC2)n1 (stereo partly drawn)	26%	/	4%	12%	/	50
